Targets with a hit are over-represented here; the source holds about 7,900 in all. About 0.6% of all pairs of compound and target were hits. Values without a mark were called inactive.
Assays:
Assay in all cases: log2 fold change, soluble protein after heating vs DMSO (PISA); higher = thermal stabilisation; K562 cells, 10 uM, 30 min; active = over 0.2 and 3.5 SD of the protein, either way, in both replicates (recomputed)
[1] = compound: CC1=C(C=C(C=C1)NC(=O)C2=CC(=CC=C2)C(C)(C)C#N)NC3=CC4=C(C=C3)N=CN(C4=O)C
In short: (§1)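 Values are thermal stability changes relative to control samples and are taken from duplicates. They are stated as log2 fold changes. Before quantification by TMTpro 16plex LC-MS/MS with equalised channel sums, K562 cells at 2×10^6 cells/mL were treated with 10 μM compound for 30 min, heated in aliquots for 3 min across 48°C-58°C, pooled, extracted in PBS with 0.5% NP-40 at 4°C, and centrifuged at 21,000xg for 90 min to give the soluble supernatant.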

[2] = compound: CC1=C(C=C(C=C1)NC(=O)C2=CC(=CC=C2)N(C)C)NC(=O)C3=CC=C(C=C3)O
In short: as §1

[3] = compound: CC1=CC=C(C=C1)SC2=C3C=C(SC3=CN=C2)C(=O)N
In short: as §1

[4] = compound: CC1=NC(=CC=C1)C2=C(N=C(N2)C(C)(C)C)C3=CC4=NC=CN=C4C=C3
In short: as §1

Nexturastat A = compound: CCCCN(Cc1ccc(C(=O)NO)cc1)C(=O)Nc1ccccc1 [Nexturastat A]
In short: as §1

vemurafenib = compound: CCCS(=O)(=O)Nc1ccc(F)c(C(=O)c2c[nH]c3ncc(-c4ccc(Cl)cc4)cc23)c1F [vemurafenib]
In short: as §1

[5] = compound: CCCS(=O)(=O)Nc1ccc(F)c(C(=O)c2c[nH]c3ncc(Cl)cc23)c1F
In short: as §1

[6] = compound: CCCc1cc(C)[nH]c(=O)c1CNC(=O)c1cc(-c2ccnc(N3CCN(C)CC3)c2)cc2c1cnn2C(C)C
In short: as §1

givinostat = compound: CCN(CC)Cc1ccc2cc(COC(=O)Nc3ccc(C(=O)NO)cc3)ccc2c1 [givinostat]
In short: as §1

barasertib = compound: CCN(CCCOc1ccc2c(Nc3cc(CC(=O)Nc4cccc(F)c4)[nH]n3)ncnc2c1)CCOP(=O)(O)O [barasertib]
In short: as §1

[7] = compound: CC[C@@H]1C(=O)N(C)c2cnc(Nc3ccc(C(=O)NC4CCN(C)CC4)cc3OC)nc2N1C1CCCC1
In short: as §1

volasertib = compound: CC[C@@H]1C(=O)N(C)c2cnc(Nc3ccc(C(=O)N[C@H]4CC[C@H](N5CCN(CC6CC6)CC5)CC4)cc3OC)nc2N1C(C)C [volasertib]
In short: as §1

[8] = compound: CC[C@H](C)N1C=C(C2=C(C=C(C=C21)C3=CN=C(C=C3)N4CCNCC4)C(=O)NCC5=C(C=C(NC5=O)C)C)C
In short: as §1

epoxomicin = compound: CC[C@H](C)[C@@H](C(=O)N[C@@H]([C@@H](C)O)C(=O)N[C@@H](CC(C)C)C(=O)[C@]1(CO1)C)NC(=O)[C@H]([C@@H](C)CC)N(C)C(=O)C [epoxomicin]
In short: as §1

[9] = compound: CCn1c(C(=O)N(C2CC2)C2CC2)cc2c3c(ncn3C)c(Nc3cc(C)n(C)n3)nc21
In short: as §1

[10] = compound: CCn1cc(-c2ccnc3[nH]c(-c4cccc(CN(C)C)c4)cc23)c(-c2ccc(NC(=O)N(C)C)cc2)n1
In short: as §1

[11] = compound: CN(C)CC(=O)Nc1ccc2[nH]c(=O)c3ccccc3c2c1
In short: as §1

rosiglitazone = compound: CN(CCOC1=CC=C(C=C1)C[C@H]2C(=O)NC(=O)S2)C3=CC=CC=N3 (racemic) [rosiglitazone]
In short: as §1

[12] = compound: CN1C2=C(C3=C1C(=O)N(N=C3)CC4=CC(=CC=C4)N)SC(=C2)S(=O)C
In short: as §1

[13] = compound: CN1CCC(CNc2ccc3ncc(-c4cccc(OC(F)(F)F)c4)n3n2)CC1
In short: as §1

Chain of UniProt Q658Y4 (Q658Y4 whole entry, looked up): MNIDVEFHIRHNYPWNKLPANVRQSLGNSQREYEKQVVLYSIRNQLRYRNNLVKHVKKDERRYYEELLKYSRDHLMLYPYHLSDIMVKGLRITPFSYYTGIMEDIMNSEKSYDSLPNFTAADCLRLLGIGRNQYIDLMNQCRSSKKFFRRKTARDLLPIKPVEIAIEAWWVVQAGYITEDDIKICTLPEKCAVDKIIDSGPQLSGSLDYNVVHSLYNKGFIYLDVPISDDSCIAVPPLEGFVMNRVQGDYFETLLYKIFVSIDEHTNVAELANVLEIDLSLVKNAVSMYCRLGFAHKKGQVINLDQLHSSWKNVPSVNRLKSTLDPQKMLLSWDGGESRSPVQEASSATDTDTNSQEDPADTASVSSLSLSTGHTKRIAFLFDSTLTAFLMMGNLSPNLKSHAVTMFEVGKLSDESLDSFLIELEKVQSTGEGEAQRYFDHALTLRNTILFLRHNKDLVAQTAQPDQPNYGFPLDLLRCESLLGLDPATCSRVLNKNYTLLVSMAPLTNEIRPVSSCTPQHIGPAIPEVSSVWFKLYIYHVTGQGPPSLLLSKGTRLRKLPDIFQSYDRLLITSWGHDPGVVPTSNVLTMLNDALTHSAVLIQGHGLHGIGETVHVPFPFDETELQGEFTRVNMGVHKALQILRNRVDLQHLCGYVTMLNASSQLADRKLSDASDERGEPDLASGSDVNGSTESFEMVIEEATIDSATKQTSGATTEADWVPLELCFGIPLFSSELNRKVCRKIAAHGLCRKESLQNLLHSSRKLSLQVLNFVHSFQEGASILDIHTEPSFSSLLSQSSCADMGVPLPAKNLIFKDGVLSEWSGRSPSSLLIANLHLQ
Chain of UniProt Q9Y3D6 (Q9Y3D6 whole entry, looked up): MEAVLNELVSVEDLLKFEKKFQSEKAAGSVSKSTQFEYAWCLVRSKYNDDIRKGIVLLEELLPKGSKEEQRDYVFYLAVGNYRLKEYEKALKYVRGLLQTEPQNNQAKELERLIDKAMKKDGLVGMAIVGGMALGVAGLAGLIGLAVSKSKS
Chain of UniProt P22087 (P22087 whole entry, looked up): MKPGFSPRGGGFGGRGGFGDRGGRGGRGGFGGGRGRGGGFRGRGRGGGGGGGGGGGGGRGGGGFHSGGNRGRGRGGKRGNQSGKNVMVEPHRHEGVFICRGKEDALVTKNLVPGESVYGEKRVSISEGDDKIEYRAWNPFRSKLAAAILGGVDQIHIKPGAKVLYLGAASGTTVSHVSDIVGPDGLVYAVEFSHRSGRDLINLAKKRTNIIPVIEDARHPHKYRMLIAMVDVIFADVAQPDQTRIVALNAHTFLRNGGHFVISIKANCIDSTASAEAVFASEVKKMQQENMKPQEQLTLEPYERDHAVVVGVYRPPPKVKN
Chain of UniProt O75146 (O75146 whole entry, looked up): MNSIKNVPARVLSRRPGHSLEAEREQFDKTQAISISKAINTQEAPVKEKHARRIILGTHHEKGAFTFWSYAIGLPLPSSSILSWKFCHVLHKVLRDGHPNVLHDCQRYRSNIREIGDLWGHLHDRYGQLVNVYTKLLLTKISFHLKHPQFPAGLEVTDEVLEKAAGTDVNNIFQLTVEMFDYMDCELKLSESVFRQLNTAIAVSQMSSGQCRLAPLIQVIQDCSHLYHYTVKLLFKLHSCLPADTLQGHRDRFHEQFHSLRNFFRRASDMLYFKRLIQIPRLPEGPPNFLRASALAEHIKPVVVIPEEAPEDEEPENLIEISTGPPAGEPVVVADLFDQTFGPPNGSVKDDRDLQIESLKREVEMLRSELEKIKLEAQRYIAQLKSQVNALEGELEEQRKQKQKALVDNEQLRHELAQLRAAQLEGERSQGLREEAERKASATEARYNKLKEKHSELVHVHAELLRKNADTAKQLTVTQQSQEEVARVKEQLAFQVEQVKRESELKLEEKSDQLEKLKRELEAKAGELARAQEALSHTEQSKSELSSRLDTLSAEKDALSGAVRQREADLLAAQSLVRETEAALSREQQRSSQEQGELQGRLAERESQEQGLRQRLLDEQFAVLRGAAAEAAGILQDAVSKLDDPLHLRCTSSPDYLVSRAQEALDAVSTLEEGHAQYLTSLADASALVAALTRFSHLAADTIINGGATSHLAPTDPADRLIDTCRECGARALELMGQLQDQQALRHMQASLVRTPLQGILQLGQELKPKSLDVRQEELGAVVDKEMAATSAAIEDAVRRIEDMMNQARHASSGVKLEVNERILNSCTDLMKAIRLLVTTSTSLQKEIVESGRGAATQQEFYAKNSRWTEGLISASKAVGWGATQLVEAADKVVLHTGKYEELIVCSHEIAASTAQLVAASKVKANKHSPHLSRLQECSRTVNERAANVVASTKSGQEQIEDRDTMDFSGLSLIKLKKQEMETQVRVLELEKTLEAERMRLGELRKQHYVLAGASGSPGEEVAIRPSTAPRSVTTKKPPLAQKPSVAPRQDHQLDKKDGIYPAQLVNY
Chain of UniProt P0CL80 (P0CL80 whole entry, looked up): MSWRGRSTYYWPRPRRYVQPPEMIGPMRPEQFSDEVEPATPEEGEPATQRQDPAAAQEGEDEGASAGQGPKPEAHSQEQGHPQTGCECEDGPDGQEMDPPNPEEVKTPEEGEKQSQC
Chain of UniProt P00367 (P00367 whole entry, looked up): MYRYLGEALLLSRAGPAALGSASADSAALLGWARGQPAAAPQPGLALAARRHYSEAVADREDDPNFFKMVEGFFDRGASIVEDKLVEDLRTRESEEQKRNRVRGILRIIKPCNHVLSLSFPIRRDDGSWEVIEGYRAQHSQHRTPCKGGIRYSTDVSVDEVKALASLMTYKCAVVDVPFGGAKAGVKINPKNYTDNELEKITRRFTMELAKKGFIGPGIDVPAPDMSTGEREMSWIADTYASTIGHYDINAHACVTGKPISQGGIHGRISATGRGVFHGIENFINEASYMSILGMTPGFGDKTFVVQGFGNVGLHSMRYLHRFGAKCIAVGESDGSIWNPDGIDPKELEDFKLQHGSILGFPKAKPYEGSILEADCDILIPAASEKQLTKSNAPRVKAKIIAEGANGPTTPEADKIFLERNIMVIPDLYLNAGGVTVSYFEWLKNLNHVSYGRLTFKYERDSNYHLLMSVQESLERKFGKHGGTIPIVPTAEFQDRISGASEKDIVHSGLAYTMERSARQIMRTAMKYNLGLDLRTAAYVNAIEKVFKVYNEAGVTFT
Chain of UniProt Q9UKD1 (Q9UKD1 whole entry, looked up): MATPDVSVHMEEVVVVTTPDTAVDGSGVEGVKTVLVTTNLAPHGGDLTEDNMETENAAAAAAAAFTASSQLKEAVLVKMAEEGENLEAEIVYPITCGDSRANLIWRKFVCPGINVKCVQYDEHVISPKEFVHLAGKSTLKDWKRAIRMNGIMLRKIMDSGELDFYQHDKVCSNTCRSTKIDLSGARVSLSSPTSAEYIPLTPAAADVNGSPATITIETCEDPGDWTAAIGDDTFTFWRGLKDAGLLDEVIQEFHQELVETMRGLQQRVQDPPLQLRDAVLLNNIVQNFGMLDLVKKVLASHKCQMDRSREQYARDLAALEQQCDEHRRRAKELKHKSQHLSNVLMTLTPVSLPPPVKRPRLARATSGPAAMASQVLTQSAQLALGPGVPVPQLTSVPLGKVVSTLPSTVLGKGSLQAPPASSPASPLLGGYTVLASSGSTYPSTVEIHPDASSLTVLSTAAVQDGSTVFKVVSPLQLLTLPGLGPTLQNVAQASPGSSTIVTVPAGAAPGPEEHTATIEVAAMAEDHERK
Chain of UniProt P14324 (P14324 whole entry, looked up): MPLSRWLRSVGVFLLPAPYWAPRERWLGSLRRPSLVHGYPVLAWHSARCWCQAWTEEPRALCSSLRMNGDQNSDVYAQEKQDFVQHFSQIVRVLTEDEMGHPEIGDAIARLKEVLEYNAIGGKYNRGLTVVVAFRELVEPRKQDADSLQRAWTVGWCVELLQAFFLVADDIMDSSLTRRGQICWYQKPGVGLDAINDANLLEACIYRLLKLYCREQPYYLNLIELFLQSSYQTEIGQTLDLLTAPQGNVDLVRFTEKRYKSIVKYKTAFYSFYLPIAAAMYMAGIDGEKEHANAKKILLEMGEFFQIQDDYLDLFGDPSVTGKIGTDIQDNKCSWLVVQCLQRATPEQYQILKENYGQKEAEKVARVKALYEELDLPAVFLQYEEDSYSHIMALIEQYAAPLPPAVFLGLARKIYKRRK
Chain of UniProt P52597 (P52597 whole entry, looked up): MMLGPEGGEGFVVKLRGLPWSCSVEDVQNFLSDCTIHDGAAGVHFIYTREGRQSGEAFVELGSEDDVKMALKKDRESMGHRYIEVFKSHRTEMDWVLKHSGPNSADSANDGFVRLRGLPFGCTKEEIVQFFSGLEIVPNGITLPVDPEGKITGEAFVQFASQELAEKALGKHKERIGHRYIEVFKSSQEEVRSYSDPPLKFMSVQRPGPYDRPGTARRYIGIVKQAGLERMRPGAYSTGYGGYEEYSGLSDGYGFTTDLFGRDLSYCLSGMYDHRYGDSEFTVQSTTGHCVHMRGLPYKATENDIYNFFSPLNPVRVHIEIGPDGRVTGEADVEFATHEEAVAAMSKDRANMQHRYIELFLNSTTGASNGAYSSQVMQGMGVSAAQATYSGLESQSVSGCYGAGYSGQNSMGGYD
Chain of UniProt P49841 (P49841 whole entry, looked up): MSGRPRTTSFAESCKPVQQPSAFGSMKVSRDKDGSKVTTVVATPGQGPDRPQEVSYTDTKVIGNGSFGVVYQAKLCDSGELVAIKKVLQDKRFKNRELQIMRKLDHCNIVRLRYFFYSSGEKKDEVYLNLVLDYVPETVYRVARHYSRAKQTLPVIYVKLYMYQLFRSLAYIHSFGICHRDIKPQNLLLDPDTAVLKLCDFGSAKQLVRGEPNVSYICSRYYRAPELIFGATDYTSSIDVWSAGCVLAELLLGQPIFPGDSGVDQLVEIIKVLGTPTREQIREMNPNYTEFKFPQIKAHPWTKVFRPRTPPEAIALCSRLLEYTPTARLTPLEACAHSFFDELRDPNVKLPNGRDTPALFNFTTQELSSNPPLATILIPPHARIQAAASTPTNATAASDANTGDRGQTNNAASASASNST

Target | log2 fold change [1] | log2 fold change [2] | log2 fold change [3] | log2 fold change [4] | log2 fold change (Nexturastat A) | log2 fold change (vemurafenib) | log2 fold change [5] | log2 fold change [6] | log2 fold change (givinostat) | log2 fold change (barasertib) | log2 fold change [7] | log2 fold change (volasertib) | log2 fold change [8] | log2 fold change (epoxomicin) | log2 fold change [9] | log2 fold change [10] | log2 fold change [11] | log2 fold change (rosiglitazone) | log2 fold change [12] | log2 fold change [13]
GLUD1 (UniProt P00367) | 0.179 | -0.007 | -0.054 | -0.011 | -0.063 | -0.012 | -0.02 | 0.136 | -0.062 | -0.007 | 0.146 | 0.25 | 0.034 | 0.024 | 0.126 | -0.054 | 0 | -0.007 | -0.128 | 0.102
HNRNPF (UniProt P52597) | 0.076 | -0.005 | -0.032 | -0.017 | 0.036 | 0.106 | 0.101 | 0.027 | 0.051 | 0.047 | -0.049 | -0.587 (active) | 0.128 | 0.009 | -0.066 | -0.027 | 0.051 | 0.037 | 0.052 | -0.153
FDPS (UniProt P14324) | -0.061 | -0.068 | 0.109 | -0.077 | 0.068 | 0.034 | -0.001 | -0.005 | 0.156 | 0.081 | -0.059 | -0.191 | 0.075 | 0.028 | -0.054 | -0.277 | 0.111 | 0.235 | -0.034 | -0.608 (active)
GSK3B isoform 2 (UniProt P49841) | 0.015 | -0.022 | 0.044 | 0.034 | 0.003 | -0.008 | -0.018 | -0.066 | -0.07 | -0.017 | 0.013 | -0.027 | -0.002 | 0.058 | -0.032 | -0.1 | -0.001 | 0.036 | -0.004 | 0.004
GAGE12F (UniProt P0CL80) | -0.005 | -0.035 | 0.006 | 0.061 | 0.036 | 0.019 | -0.018 | -0.031 | -0.076 | 0.01 | 0.037 | 0.069 | -0.033 | 0.034 | -0.039 | -0.058 | -0.095 | 0.002 | -0.049 | -0.234
HMGN2 (UniProt P05204) | 0.115 | 0.097 | -0.038 | 0.047 | -0.016 | 0.032 | -0.058 | -0.078 | -0.019 | 0.047 | -0.083 | 0.073 | -0.109 | -0.082 | 0.054 | -0.041 | -0.081 | -0.041 | 0.02 | 0.071
GLS isoform 3 (UniProt O94925) | 0.004 | -0.119 | -0.01 | 0.167 | 0.087 | 0.155 | 0.236 | 0.061 | 0.031 | 0.061 | -0.172 | -0.699 (active) | 0.126 | 0.152 | -0.017 | -0.055 | 0.069 | 0.046 | -0.039 | -0.364
GOLGB1 isoform 2 (UniProt Q14789) | 0.033 | -0.057 | -0.09 | -0.033 | 0.177 | -0.085 | -0.07 | -0.047 | 0 | -0.07 | 0.009 | -0.17 | -0.052 | -0.185 | 0.082 | 0.05 | -0.061 | 0.004 | 0.148 | -0.009
GHDC (UniProt Q8N2G8) | -0.028 | 0.057 | -0.03 | -0.021 | -0.113 | -0.041 | -0.044 | -0.011 | -0.025 | -0.008 | -0.075 | -0.053 | -0.063 | -0.021 | 0.011 | -0.024 | 0.009 | 0.008 | -0.053 | -0.041
GMEB2 (UniProt Q9UKD1) | 0.038 | -0.033 | 0.041 | -0.066 | 0.09 | 0.012 | 0.041 | -0.088 | 0.087 | 0.029 | 0.05 | -0.282 (active) | 0.062 | 0.156 | -0.059 | -0.048 | 0.018 | 0.145 | -0.03 | -0.075
FIS1 (UniProt Q9Y3D6) | -0.024 | 0.006 | 0 | 0 | -0.018 | 0.048 | -0.046 | -0.009 | -0.014 | -0.027 | 0.005 | 0.046 | -0.023 | -0.002 | 0.025 | 0.008 | 0.01 | 0.016 | -0.189 | -0.075
HSPA8 (UniProt E9PK54) | 0.023 | 0.034 | -0.123 | 0.006 | 0.227 | -0.036 | 0.026 | -0.098 | 0.167 | -0.023 | 0.041 | 0.213 | -0.003 | -0.252 | 0.03 | 0.131 | -0.06 | 0.042 | 0.11 | 0.128
HIP1R (UniProt O75146) | -0.028 | -0.053 | 0.003 | -0.002 | -0.047 | -0.026 | 0.036 | -0.006 | 0.059 | 0.041 | -0.035 | -0.268 (active) | 0.015 | 0.051 | -0.04 | -0.016 | -0.017 | 0.067 | 0.026 | -0.134
GCC2 (UniProt Q8IWJ2) | -0.004 | -0.012 | -0.016 | -0.031 | 0.322 (active) | 0.025 | 0.01 | 0.073 | 0.05 | -0.037 | 0.094 | -0.116 | 0.053 | -0.005 | 0.038 | 0.013 | 0.026 | -0.01 | 0.196 | 0.031
FBL (UniProt P22087) | -0.039 | 0.062 | -0.146 | -0.077 | 0.243 | -0.11 | -0.058 | 0.165 | 0.138 | -0.106 | 0.283 | 0.151 | -0.034 | -0.396 | -0.106 | 0.184 | -0.143 | -0.144 | 0.359 | 0.34
FAM91A1 (UniProt Q658Y4) | 0.035 | 0.034 | -0.036 | -0.048 | 0.286 (active) | -0.055 | 0.051 | 0.07 | 0.024 | 0.06 | 0.062 | 0.221 | -0.007 | -0.675 (active) | -0.08 | -0.015 | -0.003 | 0.037 | 0.001 | 0.233 (active)
